VACV E9 pol inh – vaccinia E9 polymerase processive synthesis inhibition; in vitro processive DNA synthesis, absorbance read-out; active compounds read low; normalized absorbance, % (no concentration beside the values); 46,000 compounds, 0.94% hits; in the data active means normalized absorbance mostly below about 85%, no sharp cut-off; inactive means mostly above about 86%
The depositor's hits bear a star. This is one part of a sample in which hits are shown more often than they occur.

SMILES | VACV E9 pol inh
O=C(O)CCOc1ccccc1 | 101.5
C=C(NCc1ccco1)c1ccc(Cl)cc1 | 104.5
CN(C1CCCCC1)S(=O)(=O)c1ccc(C(=O)Nc2nccs2)cc1 | 88.1
COC(=O)[C@@H](N)CCCN=C(N)N[N+](=O)[O-] | 99.7
O=C1CCCc2[nH]c(=O)cc(C(F)(F)F)c21 | 100.8
Cc1ccc(C)n1-c1sccc1C(=O)CC#N | 109.5
COc1cc2cc3c4c(cc(OC)c(OC)c4c2cc1OC)CCN3C | 65.7*
O=C(/C=C/c1ccco1)C1(O)CCCCC1 | 91.2
Cc1nc2ccccc2c2oc(C(=O)NC3CCCC3)cc12 | 96.3
COc1cccc(CN2CCN(C(=O)c3cccs3)CC2)c1 | 99.1
Cc1ccc(C=Nc2ccccc2Sc2c(C)n[nH]c2C)cc1 | 100.2
O=C(Cc1c(O)c2ccccc2[nH]c1=O)NCc1ccccc1Cl | 101.4
Cc1nnc(SCc2ccc(F)cc2Cl)c2cc3occc3n12 | 71.7*
Cc1ccc(SCC(=O)N2CCc3ccccc32)cc1 | 99.9
O=C(O)c1cc(C=Nc2ccc(S(=O)(=O)NC3NC=CS3)cc2)c2c(c1)COCO2 (configuration not stated) | 51.8*
Cc1ccc(S(=O)(=O)N2CCC(c3c(C)n(CC(=O)N4CCCC4)c4ccccc34)CC2)cc1C | 94.0
COc1ccc(C2C(C#N)=C(O)NC(=O)C2[n+]2ccccc2)cc1OC (configuration not stated) | 99.8
COc1ccc(CNc2ccccn2)cc1OC | 98.8
O=C(Cc1cccc2ccccc12)N1CCN(Cc2ccccc2)CC1 | 101.9
N#C/C(=C\Nc1ccc(Cl)cc1)c1ccc(Cl)cc1 | 106.1
CC1=C(C#N)C(C(F)(F)F)(C(F)(F)F)N=C(C2CCCCC2)N1 | 106.9
COc1ccc(CC(=O)Nc2ccc(-c3n[nH]c(=S)s3)cc2)cc1 | 99.8
CC(O)CN=c1cc(-c2ccccc2)oc2ccc(Cl)cc12 (configuration not stated) | 45.6*
CCN1C(=O)/C(=C\c2ccc(N(CC)CC)cc2)SC1=S | 95.3
CNC(=O)COc1ccc(-c2nn(C)c(=O)c3ccccc23)cc1 | 76.2*
SMILES | VACV E9 pol inh
CCC(C)(C(=O)NC1CCCCC1)N(C)C(=O)Cc1cccs1 (configuration not stated) | 102.7
CC1CCN(C(=O)COC(=O)Cc2c(Cl)cccc2Cl)CC1 | 108.6
CCSc1nnc(NC(=O)CSc2cn(CC)c3ccccc23)s1 | 100.0
CCCc1cc(=O)oc2c(CN3CCCCC3)c(O)ccc12 | 98.4
Nc1nonc1C(=O)NCc1ccco1 | 100.0
CSc1ccc(Sc2ccc(SC)cc2)cc1 | 99.7
CCN1CCC(N(Cc2ccco2)C(=O)NC2CCCC2)CC1 | 91.4
CN(C)c1ccc(/C=C2/S/C(=N/O)NC2=O)cc1 | 99.7
Cc1cc(N(C)Cc2ccccc2)ncn1 | 102.6
Cc1ccc(S(=O)(=O)c2cc3ccccc3oc2=O)cc1C | 117.4
Cc1cccc(NC(=O)CCN2C(=O)/C(=C\c3ccccc3)SC2=S)c1 | 99.8
c1ccc(-c2cn3c4ccccc4n(CCN4CCCCC4)c3n2)cc1 | 58.8*
S=c1[nH]nc(C2CCCCC2)n1N=Cc1ccncc1 | 101.2
CCN1CCN(C(=O)Cc2c(C(=O)O)[nH]c3ccccc23)CC1 | 103.3
Cc1ccc(C)n1-c1cccc(C(=O)O)c1 | 11.4*
CC1=NN(c2ccccc2)C(=O)/C1=C/c1cn(CC(O)CN2CCCCC2)c2ccccc12 (configuration not stated) | 31.9*
CCOc1ccc(CNCc2cn[nH]c2-c2ccccc2)cc1 | 107.9
Cc1ccc(CCNC(=O)c2coc3nc4ccccc4nc23)cc1 | 103.0
CCOC(=O)c1ccc(N2C(=O)C(C)C(Cc3cc(C)cc(C)c3)C2=O)cc1 (configuration not stated) | 109.0
Cc1ccc(C)n1-c1cccc(C(F)(F)F)c1 | 99.4
CCCn1c(-c2ccc(N)cc2)nc2ccccc21 | 92.3
COc1ccc(-c2coc3cc4oc(=O)c(CC(=O)O)c(C)c4cc23)cc1 | 86.1
NC(=O)COC(=O)Cc1ccc(Cl)c(Cl)c1 | 93.4
O=C(NC(Oc1ccccc1)(C(F)(F)F)C(F)(F)F)Oc1ccccc1 | 108.1
O=C(CSC1=NCCN1)NC(c1ccccc1)c1ccccc1 | 90.5
SMILES | VACV E9 pol inh
CCCCC(CC)CN=C(N)NC(N)=NCCCCCCN=C(N)NC(N)=NCC(CC)CCCC (configuration not stated) | 27.1*
COc1cccc(C2(c3ccc(O)cc3)CCCC2)c1 | 99.0
CCc1ccc2oc(-c3ccccc3)cc(=NCc3cccnc3)c2c1 | 79.8*
C=C1C(C(=O)NCc2ccco2)C1C(=O)NCc1ccco1 (configuration not stated) | 56.5*
CCOc1ccc(-n2ccnc2SCC(=O)Nc2ccc(Cl)cc2)cc1 | 98.4
Cc1cc2ccccc2c(N=Cc2cc(Br)cc(Br)c2O)c1C#N | 80.6
CC1CCCN(CCCNC(=O)C2CCCN(c3ncnc4c3nc3n4CCCCC3)C2)C1 (configuration not stated) | 101.0
O=C(Oc1ccc(Cl)c(Cl)c1)c1ccccc1F | 96.5
Cc1ccccc1NC1=NCCS1 | 107.9
c1ccc(CNc2ccc3c(ccc4c5ccccc5[nH]c34)n2)cc1 | 54.1*
Clc1ccc2oc(-c3ccccc3)cc(=NCCCN3CCOCC3)c2c1 | 43.6*
COc1ccc(Nc2ccnc3ccccc23)cc1 | 97.7
O=C(C1COc2ccccc2O1)N1CCNCC1 (configuration not stated) | 96.1
COc1ccc(-c2csc(-c3c(C)noc3N(C(C)=O)C(C)=O)n2)cc1 | 92.2
Nc1nc2ccccc2n1CCN1CCCCC1 | 99.9
NC(=O)c1ccccc1N=c1cc(-c2ccccc2)oc2ccc(Cl)cc12 | 99.8
Cc1ccc2oc(-c3ccccc3)c(CN3CCOCC3)c(=O)c2c1 | 97.8
C=CCOc1ccccc1CNc1ncn[nH]1 | 84.1
COc1ccc(SCC(=O)NCc2ccc3c(c2)OCO3)cc1 | 93.3
CC(C)CNC(=O)c1cccc(S(=O)(=O)N2CCCCC2)c1 | 99.4
CN(C)CCNc1cc(-c2cccnc2)nc2ccccc12 | 48.0*
O=c1c2ccccc2nc(-c2ccccc2)n1OCc1ccc(Br)cc1 | 92.2
CNc1nc(-c2ccc(OC)cc2)c(C)s1 | 103.9
CCOC(=O)c1cnn(C(=O)c2ccc(-n3c(C)ccc3C)cc2)c1N | 66.1*
COC(=O)C(C)Sc1nnc(-c2c[nH]c3ccccc23)n1-c1ccc(OC)cc1 (configuration not stated) | 108.1
SMILES | VACV E9 pol inh
COc1ccc(-c2noc(N(C)CC(=O)N3CCN(c4ccccc4OC)CC3)n2)cc1 | 93.0
COc1ccc2c(c1)c1ccccc1n2C | 67.3*
COCc1cc(C)nc(SCC(=O)N2CCCCC2)c1C#N | 100.3
COc1ccc(C(=O)N2CCc3cc(OC)c(OC)cc3C2C)cc1 (configuration not stated) | 90.6
COc1ccc(-c2c(C#N)nnn2-c2cc(C(F)(F)F)cc(C(F)(F)F)c2)cc1 | 109.7
N#Cc1ccc(CSc2ccc(Cl)cc2)cc1 | 99.9
Cc1cc(NS(=O)(=O)c2ccc(N=Cc3ccccc3O)cc2)no1 | 98.1
O=C(O)CC1(CC(=O)Nc2ccccc2O)CCCC1 | 104.7
c1ccc(-c2cc3c(N4CCc5ccccc54)ncnc3s2)cc1 | 101.7
FC(F)(F)Oc1ccc(-n2cc3ccsc3c2)cc1 | 110.3
CCNC(=O)c1ccc2nc(N3CCCCC3)sc2c1 | 92.4
c1ccc(-c2nc(NCc3cccnc3)c3ccccc3n2)cc1 | 101.5
O=C(CN1C(=O)N(c2ccc(Cl)cc2)S(=O)(=O)c2ccccc21)N1CCCc2ccccc21 | 101.6
Cc1c2c(cc3c4c(c(=O)oc13)CCCC4)CN(CCc1ccc(F)cc1)CO2 | 105.9
O=c1[nH][nH]c(=O)n1CCCc1cc2cccc3ccc4cccc1c4c32 | 63.3*
O=c1oc2cc3occ(-c4ccccc4)c3cc2c2ccccc12 | 100.0
CNC(=O)CSc1nnc(-c2ccc(C(C)(C)C)cc2)n1-c1ccccc1 | 99.4
CCN(CC)CC#Cc1cccc(C)c1 | 100.0
CCOC(=O)c1cnc2c(ccc3ccccc32)c1NC1CC(C)(C)NC(C)(C)C1 | 58.1*

Screening results as filed in PubChem BioAssay.
